The source made the active and inactive calls. Unless noted, no rule for the calls is given here.
How the values were obtained:
[1] = compounds binding Alexa647 anti-His antibody – biochemical, small-molecule microarray, 635 nm fluorescence, artefact control for SMM control protein annotation, primary screen (AID 1128); settings: higher = more signal;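 also: score merges feature fluorescence with signal-to-noise for each printed compound spot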
[2] = system: Human papillomavirus type 1a E7 protein (residues 1-88); experiment: HPV1a E7 small-molecule binders, primary screen, biochemical, small-molecule microarray, residues 1-88, 635 nm (AID 1129); settings: small-molecule microarray binding, fluorescence 635 nm; higher = more signal
[3] = target: Focal adhesion kinase 1 (Homo sapiens) (UniProt Q05397); experiment: PTK2 protein binding on printed compound slides – biochemical, small-molecule microarray, 635/667 nm fluorescence, BSA, DTT, primary screen (AID 1130); settings: 635 nm fluorescence, higher = more signal;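 also: composite of spot emission at 667 nm and signal to noise over triplicate slides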
Focal adhesion kinase 1 (Homo sapiens), sequence (Q05397 whole entry, looked up): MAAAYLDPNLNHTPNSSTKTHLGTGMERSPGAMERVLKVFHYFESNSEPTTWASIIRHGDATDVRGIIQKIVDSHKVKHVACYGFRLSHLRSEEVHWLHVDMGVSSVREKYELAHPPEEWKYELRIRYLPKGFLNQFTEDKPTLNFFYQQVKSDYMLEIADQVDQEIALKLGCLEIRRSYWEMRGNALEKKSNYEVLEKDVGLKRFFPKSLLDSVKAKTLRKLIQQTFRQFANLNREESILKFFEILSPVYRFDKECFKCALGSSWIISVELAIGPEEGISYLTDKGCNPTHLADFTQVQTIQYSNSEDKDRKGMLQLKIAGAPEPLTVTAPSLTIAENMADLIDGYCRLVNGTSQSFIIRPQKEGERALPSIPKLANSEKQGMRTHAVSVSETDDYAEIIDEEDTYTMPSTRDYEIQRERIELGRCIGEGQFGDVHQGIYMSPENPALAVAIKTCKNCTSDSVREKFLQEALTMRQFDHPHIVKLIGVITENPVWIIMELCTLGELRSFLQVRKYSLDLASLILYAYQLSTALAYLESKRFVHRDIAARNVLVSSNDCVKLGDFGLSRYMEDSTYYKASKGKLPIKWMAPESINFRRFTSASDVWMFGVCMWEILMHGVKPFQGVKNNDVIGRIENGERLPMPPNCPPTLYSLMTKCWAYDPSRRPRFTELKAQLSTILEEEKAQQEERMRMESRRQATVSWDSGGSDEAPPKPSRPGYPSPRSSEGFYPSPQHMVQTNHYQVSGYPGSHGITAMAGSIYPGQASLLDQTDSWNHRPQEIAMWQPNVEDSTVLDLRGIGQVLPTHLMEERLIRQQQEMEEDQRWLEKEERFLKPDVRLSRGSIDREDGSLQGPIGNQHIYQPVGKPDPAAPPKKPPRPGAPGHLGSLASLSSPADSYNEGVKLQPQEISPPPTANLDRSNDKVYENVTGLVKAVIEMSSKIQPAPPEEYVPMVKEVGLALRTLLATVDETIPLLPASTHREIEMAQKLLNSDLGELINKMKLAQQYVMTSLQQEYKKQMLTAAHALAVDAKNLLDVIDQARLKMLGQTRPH

[4] = system: Fibrinogen (Alexa647-labelled); experiment: Alexa647-fibrinogen binding to printed small molecules – biochemical, small-molecule microarray, 635/667 nm fluorescence, artefact control for SMM control-protein annotation, profiling panel (AID 1131); settings: fibrinogen-A647 binding fluorescence, higher = more signal;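 also: z-score merges 667 nm fluorescence with per-spot signal-to-noise over triplicate slides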
[5] = target: Follistatin (Homo sapiens) (UniProt P19883); experiment: FST protein binding to printed compounds – biochemical, small-molecule microarray, 635/667 nm fluorescence, primary screen (AID 1132); settings: 635 nm fluorescence, higher = more signal
Follistatin (Homo sapiens), sequence (P19883 whole entry, looked up): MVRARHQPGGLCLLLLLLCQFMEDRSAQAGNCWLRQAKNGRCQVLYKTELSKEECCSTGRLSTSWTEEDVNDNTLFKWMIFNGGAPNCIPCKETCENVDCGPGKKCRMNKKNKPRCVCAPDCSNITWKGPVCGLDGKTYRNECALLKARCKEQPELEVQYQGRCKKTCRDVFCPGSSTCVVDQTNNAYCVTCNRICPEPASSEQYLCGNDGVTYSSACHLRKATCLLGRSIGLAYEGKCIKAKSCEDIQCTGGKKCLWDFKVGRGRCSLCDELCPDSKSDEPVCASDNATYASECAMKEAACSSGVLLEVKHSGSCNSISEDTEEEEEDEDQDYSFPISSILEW

[6] = target: Fibroblast growth factor 2 (Homo sapiens) (UniProt P09038); experiment: basic fibroblast growth factor binding to printed compounds – biochemical, small-molecule microarray, 635/667 nm fluorescence, primary screen (AID 1133); settings: FGF2, fluorescence 635/667, higher = more signal
Fibroblast growth factor 2 (Homo sapiens), sequence (P09038 whole entry, looked up): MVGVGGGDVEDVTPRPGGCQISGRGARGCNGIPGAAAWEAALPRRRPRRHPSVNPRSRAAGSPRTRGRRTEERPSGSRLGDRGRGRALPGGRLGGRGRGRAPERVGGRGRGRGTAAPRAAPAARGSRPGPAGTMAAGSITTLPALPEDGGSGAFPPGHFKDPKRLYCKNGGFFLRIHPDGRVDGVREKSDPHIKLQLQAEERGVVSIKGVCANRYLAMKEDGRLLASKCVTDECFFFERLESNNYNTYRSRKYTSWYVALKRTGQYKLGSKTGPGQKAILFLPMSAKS

[7] = JC-1 mitochondrial potential readout, lung cancer cells – cell-based, A549, JC-1 fluorescence, basal, 24 h, 100 nL, profiling panel (AID 1138); settings: higher = more signal;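 also: A549 lung adenocarcinoma cells under basal conditions with no added stimulus; test concentration not given here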
[8] = system: Lefty1; experiment: Lefty1 protein binding to printed compounds – biochemical, small-molecule microarray, 635/667 nm fluorescence, primary screen (AID 1139); settings: fluorescence 635/667, higher = more signal
[9] = system: wheat germ agglutinin (Triticum aestivum), Alexa647-labelled; experiment: Alexa647-WGA lectin binding to printed small molecules – biochemical, small-molecule microarray, 635/667 nm fluorescence, artefact control for SMM control-protein annotation, profiling panel (AID 1140); settings: WGA-A647 binding, 635 nm fluorescence, higher = more signal;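 also: score merges 667 nm feature emission with signal to noise over triplicate slides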
[10] = target: Luciferin 4-monooxygenase (Photinus pyralis) (UniProt P08659); experiment: inhibition of purified Photinus pyralis luciferase – biochemical, luminescence, purified enzyme, 2006 set, primary screen (AID 1141); settings: purified firefly luciferase, SteadyGlo luminescence, 30 min; higher = more signal, called active from +8 up or from −8 down;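 also: cell-free assay with purified firefly luciferase at 100 ng per well in PBS; test concentration not given here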
Luciferin 4-monooxygenase (Photinus pyralis), sequence (P08659 whole entry, looked up): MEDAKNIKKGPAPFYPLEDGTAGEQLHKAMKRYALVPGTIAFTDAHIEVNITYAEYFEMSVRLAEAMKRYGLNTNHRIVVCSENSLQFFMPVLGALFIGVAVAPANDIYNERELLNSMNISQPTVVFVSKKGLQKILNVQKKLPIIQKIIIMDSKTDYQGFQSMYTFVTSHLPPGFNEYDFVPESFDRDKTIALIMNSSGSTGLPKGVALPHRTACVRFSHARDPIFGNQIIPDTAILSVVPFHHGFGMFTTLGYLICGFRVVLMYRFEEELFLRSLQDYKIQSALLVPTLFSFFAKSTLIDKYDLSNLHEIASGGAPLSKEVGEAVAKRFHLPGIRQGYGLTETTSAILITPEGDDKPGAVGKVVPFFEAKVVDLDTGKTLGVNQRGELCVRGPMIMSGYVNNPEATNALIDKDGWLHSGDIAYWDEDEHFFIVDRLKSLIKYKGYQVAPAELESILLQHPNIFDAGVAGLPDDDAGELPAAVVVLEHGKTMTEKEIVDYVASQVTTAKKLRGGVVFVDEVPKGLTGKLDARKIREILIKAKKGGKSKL

[11] = system: Wnt5a (protein binding on small-molecule microarray); experiment: small molecules binding Wnt5a protein – biophysical, small-molecule microarray, 635/667 nm fluorescence, primary screen (AID 1142); settings: 635 nm fluorescence, higher = more signal;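 also: fluorescence read at 667 nm with signal to noise per printed feature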
[12] = ATP-based viability of Huh7 replicon cells – cell-based, CellTiter-Glo luminescence, basal, 48 h, cytotoxicity control for HCV replication inhibitor project, primary screen (AID 1143); settings: higher = more signal, called active from +8 up or from −8 down;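 also: Huh7 hepatoma cells carrying a hepatitis C replication reporter with no stimulus; test concentration not given here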
[13] = Pseudomonas biofilm growth suppression – PAO1 strain, BacTiter-Glo luminescence, LB-PBS, primary screen (AID 1144); settings: P. aeruginosa PAO1 biofilm, 12 h, higher = more signal
[14] = basal CRE-LacZ reporter activity in PC12 – cell-based, unstimulated, primary screen (AID 1145); settings: no forskolin, luminescence, 4.5 h, higher = more signal, called active from +8 up or from −8 down
[15] = forskolin-driven CRE-LacZ activity in PC12 – cell-based, CRE-LacZ reporter, forskolin-stimulated, primary screen (AID 1146); settings: luminescence, 4.5 h, higher = more signal, called active from +8 up or from −8 down;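 also: PC12 cells with 6xCRE LacZ reporter stimulated by forskolin 10 µM; beta-galactosidase reporter signal reflecting CREB driven transcription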
[16] = target: Streptavidin (Streptomyces avidinii) (UniProt P22629); experiment: compounds binding control protein streptavidin – biophysical, small-molecule microarray, 635/667 nm fluorescence, artefact control for SMM compound annotation, primary screen (AID 1147); settings: higher = more signal;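 also: signal reflects streptavidin binding to arrayed compounds as a control protein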
Streptavidin (Streptomyces avidinii), sequence (P22629 whole entry, looked up): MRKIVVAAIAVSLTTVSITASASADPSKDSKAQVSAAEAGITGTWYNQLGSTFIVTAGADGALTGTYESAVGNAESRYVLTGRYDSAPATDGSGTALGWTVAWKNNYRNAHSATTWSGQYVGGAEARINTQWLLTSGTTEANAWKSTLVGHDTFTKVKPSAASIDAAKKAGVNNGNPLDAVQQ

[17] = probe aInhba binding on compound microarray – biochemical, small-molecule microarray, 635/667 nm fluorescence, primary screen (AID 1148); settings: higher = more signal;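 also: score merges 667nm spot fluorescence with signal-to-noise for antibody binding to printed compounds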
[18] = target: Torsin-1A (Homo sapiens) (UniProt O14656); experiment: TOR1A wild-type binding on microarray – cell lysate, small-molecule microarray, lysate, 635/667 nm, primary screen (AID 1149); settings: COS7 hTOR1A-WT lysate, 635 nm fluorescence, higher = more signal
Torsin-1A (Homo sapiens), sequence (O14656 whole entry, looked up): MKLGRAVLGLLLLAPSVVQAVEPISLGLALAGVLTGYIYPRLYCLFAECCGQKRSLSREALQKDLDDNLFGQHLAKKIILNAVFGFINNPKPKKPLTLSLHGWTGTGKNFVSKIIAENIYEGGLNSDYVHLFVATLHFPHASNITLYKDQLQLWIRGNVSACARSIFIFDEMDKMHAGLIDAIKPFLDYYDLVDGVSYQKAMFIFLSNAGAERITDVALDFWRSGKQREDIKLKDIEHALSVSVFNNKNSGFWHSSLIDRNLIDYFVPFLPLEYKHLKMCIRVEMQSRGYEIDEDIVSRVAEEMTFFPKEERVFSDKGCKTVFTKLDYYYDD

[19] = target: Torsin-1A (Homo sapiens) (UniProt O14656); experiment: torsin A mutant lysate binding on microarrays – cell lysate, small-molecule microarray, COS7 lysate, 635/667 nm fluorescence, primary screen (AID 1150); settings: COS7 hTOR1A mutant lysate, 635 nm fluorescence, higher = more signal;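 also: score pools 667 nm emission and signal to noise measuring lysate protein binding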
[20] = system: Sonic hedgehog protein (Shh); experiment: Sonic hedgehog microarray binding compounds – biochemical, small-molecule microarray, 635/667 nm fluorescence, primary screen (AID 1151); settings: 635 nm fluorescence, higher = more signal;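 also: Shh protein binding to compounds spotted on small-molecule microarray slides; score combines spot fluorescence intensity with signal-to-noise across triplicate slides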

Row | SMILES | composite z-score [1] | composite z-score [2] | composite z-score [3] | composite z-score [4] | composite z-score [5] | composite z-score [6] | z-score [7] | composite z-score [8] | composite z-score [9] | z-score [10] | composite z-score [11] | z-score [12] | z-score [13] | z-score [14] | z-score [15] | composite z-score [16] | composite z-score [17] | composite z-score [18] | composite z-score [19] | composite z-score [20]
1 | CCOC(=O)CCN1C(=O)[C@H]2[C@H]3[C@H](O)[C@H](O)CC(=NOC[C@@H](O)COCc4ccco4)[C@@H]3CC[C@H]2C1=O | 1.08 | -0.0069 | 0.144 | 0.825 | -0.977 | 0.225 | 0.928 | -0.219 | 0.0513 | 0.542 (inactive) | -0.0579 | -0.632 (inactive) | -0.35 (inactive) | 0.251 (inactive) | 0.069 (inactive) | 0.663 | -0.197 | 0.584 | -0.0032 | -0.825
2 | Cc1cc2c(nc1C)CCCN2CC(C)ON=C1[C@H]2CCn3c(=O)n(-c4ccccc4)c(=O)n3[C@H]2[C@H](O)[C@@H]2O[C@H]12 (stereo not given in full) | -0.674 | 0.304 | 0.515 | 0.342 | 0.687 | 0.56 | -0.562 | 0.703 | 0.075 | 0.424 (inactive) | 0.337 | 0.357 (inactive) | -0.258 (inactive) | 0.415 (inactive) | 0.533 (inactive) | 0.196 | 0.0301 | -0.0339 | 0.246 | 1.03
3 | CCN1C(=O)[C@H]2[C@H]3[C@H](O)[C@H](O)CC(=NO[C@@H]4O[C@H](CO)[C@@H](O)[C@H](O)[C@H]4O)[C@@H]3CC[C@H]2C1=O | -0.0636 | -1.45 | -0.41 | -2.56 | 0.477 | 0.0724 | 0.459 | 0.232 | 0.714 | -0.156 (inactive) | -0.215 | 0.499 (inactive) | 0.00567 (inactive) | -0.925 (inactive) | -0.951 (inactive) | -0.933 | -0.249 | 1.47 | -0.213 | 0.365
4 | CCOC(=O)[C@H](Cc1ccccc1)NC(=O)CCC1CC(OC(=O)NCc2ccc3c(c2)OCO3)CC2(CCCC(COC(=O)NCC(c3ccccc3)c3ccccc3)O2)O1 (stereo not given in full) | 0.98 | 1.2 | 0.231 | 0.0058 | 0.83 | 0.555 | 0.803 | 0.579 | 0.477 | 0.635 (inactive) | -0.169 | -0.9 (inactive) | -1.34 (inactive) | -0.255 (inactive) | 0.0668 (inactive) | 0.0072 | 0.0155 | 0.545 | 0.401 | 1.48
5 | CC(=O)OC[C@H]1O[C@H](CCON=C(C)CCN2CCc3nc(-c4ccccc4)c(-c4ccccc4)cc3C2)C=C[C@@H]1OC(C)=O | -0.437 | 0.0723 | 0.186 | 0.476 | 0.129 | -0.138 | 1.15 | 0.172 | 0.563 | 0.938 (inactive) | -0.192 | -1.04 (inactive) | 0.23 (inactive) | 4.88 (inactive) | 0.0929 (inactive) | 0.316 | 0.156 | 0.0622 | 0.407 | 0.287
6 | N#Cc1ccc(NN2C(C(O)c3cccc4ccccc34)C=CC3C(=O)N(c4ccccc4)C(=O)C32)cc1 (stereo not given) | 1.06 | 1.24 | 0.413 | 0.965 | 1.23 | -0.24 | 1.11 | 0.279 | 1.24 | 0.512 (inactive) | 0.305 | 0.128 (inactive) | -0.811 (inactive) | -0.708 (inactive) | -0.302 (inactive) | 1.75 | 0.49 | 0.612 | 0.358 | -0.335
7 | CCc1cccc(NC(=O)O[C@H]2[C@H](OC(=O)Nc3ccc4c(c3)OCO4)[C@@H](OC(=O)Nc3ccc4c(c3)OCO4)[C@@H](OC)O[C@@H]2CO)c1 | 0.646 | 1.25 | -0.106 | 0.992 | 1.03 | 0.528 | -0.321 | 1.36 | 0.809 | -7.34 (inactive) | 0.546 | -3.35 (inactive) | -1.21 (inactive) | 0.101 (inactive) | -0.684 (inactive) | 1.28 | 0.0073 | 1.14 | 0.731 | 1.76
8 | CC(C)NC(=O)[C@@]1(C)c2ccccc2C(=O)N(Cc2cc(F)cc(C(F)(F)F)c2)[C@H]1c1ccc(CO)cc1 | 0.886 | 0.982 | 0.0792 | 0.335 | 0.677 | 1.67 | -0.483 | 0.0338 | 0.512 | 0.433 (inactive) | 0.646 | -0.527 (inactive) | -0.699 (inactive) | 0.648 (inactive) | -0.237 (inactive) | 0.0926 | 0.2 | 0.411 | 0.916 | 0.903
9 | CCOC(=O)NN=C1C[C@@H](O)[C@@H](O)[C@@H]2[C@@H]3C(=O)N(C4CCCCC4)C(=O)[C@@H]3CC[C@@H]12 | 0.327 | -0.18 | 0.287 | 0.5 | 0.267 | 0.365 | 0.497 | 0.319 | 0.0034 | -0.182 (inactive) | 0.133 | 0.392 (inactive) | 0.471 (inactive) | 0.16 (inactive) | 0.366 (inactive) | 0.132 | -0.0987 | 0.597 | 0.726 | 0.0717
10 | C/C=C\[C@@H](NCc1ccccc1Br)[C@@H](O)Cc1ccccc1 | -0.13 | -0.469 | -0.119 | -0.641 | -0.604 | -1.4 | -1.4 | -0.972 | -0.819 | 0.979 (inactive) | -0.771 | -5.43 (inactive) | 0.541 (inactive) | 0.857 (inactive) | 0.567 (inactive) | -0.838 | -0.153 | 0.0908 | -0.27 | -1.3
